Test results as given in PubChem BioAssay (NCATS).
Several values for one entry are separate records, joined by “and”; a condition that tells them apart may be missing. Equal values may be shown once. Results filed as inconclusive are left out. Activity calls are given as the source filed them. Unless noted, the call rests on the fitted dose curve; in most records, active means well fitted curve in the direction sought with a large enough effect; inconclusive means small, poorly fitted or top-dose-only effect, or another doubt; inactive means no such curve, though single readings can be large; an effect the other way counts as inactive or inconclusive.

Assays:
[1] = molecular target: Cellular tumor antigen p53 (Homo sapiens) (UniProt P04637); assay: Primary qHTS for small molecule compounds that upregulate eGFP-tagged delta133p53alpha (in C-terminal) cells. (AID 2060324); further: potency means the concentration at half of the fitted maximal effect
Chain of Cellular tumor antigen p53 (Homo sapiens) (P04637 whole entry, looked up): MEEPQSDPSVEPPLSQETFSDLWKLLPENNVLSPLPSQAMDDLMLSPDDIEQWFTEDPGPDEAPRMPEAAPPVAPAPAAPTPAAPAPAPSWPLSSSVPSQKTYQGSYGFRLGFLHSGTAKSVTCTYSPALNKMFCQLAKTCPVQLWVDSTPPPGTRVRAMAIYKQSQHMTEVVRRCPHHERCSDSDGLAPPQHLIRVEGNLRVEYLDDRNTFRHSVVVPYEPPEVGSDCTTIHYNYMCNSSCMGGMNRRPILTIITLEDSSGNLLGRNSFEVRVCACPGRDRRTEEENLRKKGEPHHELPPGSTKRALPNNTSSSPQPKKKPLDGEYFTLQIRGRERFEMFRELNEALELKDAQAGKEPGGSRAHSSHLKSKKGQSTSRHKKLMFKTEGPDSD
In short: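 Concentration-response screen: compounds titrated onto pre-induced NCI-H358 D133p53a-eGFP cells, incubated one day, fixed with 3.5% PFA. Per-cell GFP peak intensity was gated, then normalized against intraplate controls.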

[2] = molecular target: Aldehyde dehydrogenase, mitochondrial (Homo sapiens) (UniProt P05091); assay: qHTS for Inhibitors of the Aldehyde Dehydrogenase Family (ALDH2) Validation screens (AID 2061302; active means well fitted inhibition curve with a large enough effect; title and protocol of this record describe different tests; further: potency means the concentration at half of the fitted maximal effect)
[3] = molecular target: Retinaldehyde dehydrogenase 3 (Homo sapiens) (UniProt P47895); assay: qHTS for Inhibitors of the Aldehyde Dehydrogenase Family (ALDH1A3) Validation screen (AID 2061312); further: on the % scale 0 is the no-effect control and ±100 the full control effect; nearly all actives have a fitted effect of over 45% in size
[4] = molecular target: Aldehyde dehydrogenase, mitochondrial (Homo sapiens) (UniProt P05091); assay: qHTS for Inhibitors of the Aldehyde Dehydrogenase Family (ALDH2) Confirmatory screens (AID 2061303; active means well fitted inhibition curve with a large enough effect; title and protocol of this record describe different tests; further: nearly all actives have a fitted effect of over 45% in size; further: potency means the concentration at half of the fitted maximal effect)
[5] = qHTS for Inhibitors of the Aldehyde Dehydrogenase Family (ALDH1A2, ALDH1A3, ALDH2, ALDH3A1) (AID 2061307); further: nearly all actives have a fitted effect of over 50% in size; on Potency: test system not described further here; potency means the concentration at half of the fitted maximal effect
[6] = molecular target: Retinaldehyde dehydrogenase 3 (Homo sapiens) (UniProt P47895); assay: qHTS for Inhibitors of the Aldehyde Dehydrogenase Family (ALDH1A3) Confirmatory screens (AID 2061311); further: nearly all actives have a fitted effect of over 60% in size; further: potency means the concentration at half of the fitted maximal effect
[7] = molecular target: Aldehyde dehydrogenase 1A1 (Homo sapiens) (UniProt P00352); assay: qHTS for Inhibitors of the Aldehyde Dehydrogenase Family (ALDH1A1) Confirmatory screens (AID 2061316); further: nearly all actives have a fitted effect of over 65% in size; further: potency means the concentration at half of the fitted maximal effect
[8] = BET inhibitor-based combinations targeting novel dependencies in MECOM-rearranged (r) AML: OCI-AML3 cell line (AID 2202232); settings: Potency: OCI-AML3 viability; further: nearly all actives have a fitted effect of over 35% in size; further: potency means the concentration at half of the fitted maximal effect
In short: (§1)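 A 48 hr incubation preceded viability reading by CellTiter-Glo, with 15 min room-temperature development. Dose series had 11 points; normalization used DMSO and empty wells; AUC was computed and mean-centered per line as Z-AUC.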

[9] = BET inhibitor-based combinations targeting novel dependencies in MECOM-rearranged (r) AML: MV-4-11 cell line (AID 2202233); further: nearly all actives have a fitted effect of over 45% in size; further: potency means the concentration at half of the fitted maximal effect
In short: (§2)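 Each compound is tested in an 11-point concentration series against 500 seeded cells/well for 48 hr. The luminescent viability signal is normalized to DMSO and blank wells, then reduced to AUC and a cell-line-centred Z-AUC.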

[10] = BET inhibitor-based combinations targeting novel dependencies in MECOM-rearranged (r) AML: HNT-34 cell line (AID 2202234); further: nearly all actives have a fitted effect of over 35% in size; further: potency means the concentration at half of the fitted maximal effect
In short: as §2

[11] = BET inhibitor-based combinations targeting novel dependencies in MECOM-rearranged (r) AML: UCSD-AML1 cell line (AID 2202235); further: nearly all actives have a fitted effect of over 40% in size; further: potency means the concentration at half of the fitted maximal effect
In short: as §2

[12] = BET inhibitor-based combinations targeting novel dependencies in MECOM-rearranged (r) AML: AML-191 cell line (AID 2202236; further: nearly all actives have a fitted effect of over 35% in size; further: potency means the concentration at half of the fitted maximal effect)
In short: as §1

[13] = molecular target: Retinal dehydrogenase 2 (Homo sapiens) (UniProt O94788); assay: qHTS for Inhibitors of the Aldehyde Dehydrogenase Family (ALDH1A2) Confirmation screens (AID 2061314); further: nearly all actives have a fitted effect of over 65% in size; further: potency means the concentration at half of the fitted maximal effect
[14] = BET inhibitor-based combinations targeting novel dependencies in MECOM-rearranged (r) AML: AML-194 cell line (AID 2202237; further: nearly all actives have a fitted effect of over 40% in size; further: potency means the concentration at half of the fitted maximal effect)
In short: as §1

[15] = molecular target: Aldehyde dehydrogenase, mitochondrial (Homo sapiens) (UniProt P05091); assay: qHTS for Inhibitors of the Aldehyde Dehydrogenase Family (ALDH2) Primary screen (AID 2061308); further: nearly all actives have a fitted effect of over 55% in size; further: potency means the concentration at half of the fitted maximal effect
[16] = molecular target: Retinaldehyde dehydrogenase 3 (Homo sapiens) (UniProt P47895); assay: qHTS for Inhibitors of the Aldehyde Dehydrogenase Family (ALDH1A3) Primary screen (AID 2061315);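 further: plate controls were DMSO vehicle for no effect and reference inhibitor for full effect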
[17] = BET inhibitor-based combinations targeting novel dependencies in MECOM-rearranged (r) AML: SET-2 cell line (AID 2202231); settings: SET-2 AML cells viability, CellTiter-Glo luminescence, 48 h; viability: hits give low values, concentration not given here; further: nearly all actives have a fitted effect of over 35% in size; further: potency means the concentration at half of the fitted maximal effect;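 on viability: plate controls were DMSO treated cells for no effect and wells without cells for full effect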
In short: as §1

OC1(c2ccc(Cl)cc2)CCN(Cc2c[nH]c3ccccc23)CC1
inactive: Potency [1] | Potency [2] | Potency [3]

CCCCCC(O)CCCC(=O)O (configuration not stated)
inactive: Potency [1] | Potency [2] | Potency [3]

O=C(/C=C/c1ccc(O)cc1)c1ccc(O)cc1O
active: Potency [5] 1.2 µM | Potency [6] 0.504 µM | Potency [7] 3.18 µM | Potency [8] 14.8 µM | Potency [9] 11.8 µM | Potency [10] 9.34 µM | Potency [12] 26.3 µM
inactive: Potency [1] | Potency [2] | Potency [4] | Potency [11]

O=S(=O)(c1cccc2c(I)cccc12)N1CCCNCC1
inactive: Potency [1] | Potency [2] | Potency [5] | Potency [13] | Potency [9] | Potency [10] | Potency [11] | Potency [12] | Potency [14]
active: Potency [8] 20.9 µM

Cc1cc(C(C)(C)C)c(O)c(C)c1CC1=NCCN1
inactive: Potency [1] | Potency [2] | Potency [15] | Potency [3] | Potency [16] | viability [17] 118% | Potency [8] | Potency [9] | Potency [10] | Potency [11] | Potency [12] | Potency [14]

CC(C)NCC(O)COc1ccc(CC(N)=O)cc1 (configuration not stated)
inactive: Potency [1] | Potency [2] | Potency [3]

CCCN1C[C@H](CSC)C[C@@H]2c3cccc4[nH]cc(c34)C[C@H]21
inactive: Potency [1] | Potency [2] | Potency [15] | Potency [16]

COc1ccc(Cl)cc1C(=O)NCCc1ccc(S(=O)(=O)NC(=O)NC2CCCCC2)cc1
inactive: Potency [1] | Potency [2] | Potency [15] | Potency [3] | Potency [16]

N[C@H](C(=O)O)[C@H](O)C(=O)O
inactive: Potency [1] | Potency [2] | Potency [4] | Potency [5] | Potency [6] | Potency [7]

O=C(O)CP(=O)(O)O
inactive: Potency [1] | Potency [2] | Potency [3]

CN1CCC2(CCN3CCc4c(oc5ccccc45)C3C2)N(C)C1=O (configuration not stated)
inactive: Potency [1] | Potency [2] | Potency [4] | Potency [5] | Potency [6] | Potency [7]

O=C(O)c1cc([N+](=O)[O-])ccc1NCCCc1ccccc1
inactive: Potency [1] | Potency [2] | Potency [3]

C[C@H]1CC2C3CCC4=CC(=O)C=C[C@]4(C)[C@@]3(Cl)[C@@H](O)C[C@]2(C)[C@@]1(O)C(=O)CO (some centres not stated)
inactive: Potency [1] | Potency [2] | Potency [3]

Nc1ccc2c3c(cccc13)C(=O)NC2=O
inactive: Potency [2] | Potency [3]
active: Potency [1] 30.1 µM

CC(C)N(CCC(=O)c1ccc2ccccc2c1)Cc1ccccc1
active: Potency [1] 23.9 µM | Potency [2] 355 nM and 2.51 µM | Potency [4] 3.16 µM | Potency [5] 0.0127 µM | Potency [15] 0.251 µM | Potency [6] 0.283 µM | Potency [13] 0.0565 µM | Potency [7] 0.0449 µM | Potency [17] 8.33 µM | Potency [8] 4.17 µM | Potency [9] 2.09 µM | Potency [10] 5.25 µM | Potency [11] 4.17 µM | Potency [12] 6.61 µM | Potency [14] 7.42 µM

CSC(=N)N
inactive: Potency [1] | Potency [2] | Potency [3]

CC1=C(C(=O)O)N2C(=O)[C@@H](NC(=O)C(N)c3ccccc3)[C@H]2SC1 (some centres not stated)
inactive: Potency [1] | Potency [2] | Potency [3]

COc1cc(C(=O)OCCCN2CCCN(CCCOC(=O)c3cc(OC)c(OC)c(OC)c3)CC2)cc(OC)c1OC
inactive: Potency [1] | Potency [2]

Cc1cccc(C)c1OCC(C)N (configuration not stated)
inactive: Potency [1] | Potency [2] | Potency [3]

CN1CC(=O)N/C1=N/C(=O)Nc1cccc(Cl)c1
inactive: Potency [1] | Potency [2] | Potency [3]

CNS(=O)(=O)CCc1ccc2[nH]cc(C3CCN(C)CC3)c2c1
inactive: Potency [1] | Potency [2] | Potency [15] | Potency [3] | Potency [16]

CCc1cncnc1N1CCN(Cc2nc3ccc(C(F)(F)F)cc3[nH]2)CC1
active: Potency [17] 14.8 µM | Potency [8] 11.8 µM | Potency [9] 18.6 µM | Potency [12] 13.2 µM
inactive: Potency [1] | Potency [2] | Potency [15] | Potency [3] | Potency [16] | Potency [11]

COc1ccc2cc([C@H](C)C(=O)O)ccc2c1
inactive: Potency [1] | Potency [2] | Potency [15] | Potency [3] | Potency [16] | viability [17] 116% | Potency [8] | Potency [9] | Potency [10] | Potency [11] | Potency [12] | Potency [14]

O=c1[nH]c2ccccc2c2ccccc12
inactive: Potency [1] | Potency [2] | Potency [3]

CC(C)CC(NP(=O)(O)O[C@@H]1O[C@@H](C)[C@H](O)[C@@H](O)[C@H]1O)C(=O)NC(Cc1c[nH]c2ccccc12)C(=O)O (some centres not stated)
inactive: Potency [1] | Potency [2] | Potency [3]

CC(C)(CO)Cc1cc(C(C)(C)C)c(O)c(C(C)(C)C)c1
inactive: Potency [1] | Potency [2] | Potency [3]

S=C(S)N1CCCC1
active: Potency [1] 15.1 µM | Potency [2] 3.16 µM

O=C(c1ccc(F)cc1)C1CCN(CCn2c(=O)[nH]c3ccccc3c2=O)CC1
inactive: Potency [1] | Potency [2] | Potency [15] | Potency [3] | Potency [16]
